A short description of assay [1]: qHTS for differential inhibitors of proliferation of Plasmodium falciparum line HB3 (AID 1886).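 Further: potency means the concentration at half of the fitted maximal effect; parasites grown with compound for 72 h before SYBR Green readout.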 The settings on record: Potency: Plasmodium falciparum HB3 proliferation inhibition. Background: Quantitative high-throughput screening tests each substance at several concentrations.
For assay [2], the target named is Ferritin light chain (Equus caballus) (UniProt P02791). The experiment in a line: qHTS Validation Assay for Identification of Novel General Anesthetics (AID 2323). Further: on the % scale 0 is the no-effect control and ±100 the full control effect. The essentials: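 Horse-spleen apoferritin (10 uM) in PBS with 50% saturated 1-aminoanthracene; compounds pin-transferred, 10 min at room temperature. Fluorescence read at 380/535 nm, normalized to free 1-AMA and 1-AMA/apoferritin values; four-parameter Hill fit.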

Assay [3] deals with ATP-dependent DNA helicase Q1 (Homo sapiens) (UniProt P46063). The experiment in a line: qHTS Validation Assay for Inhibitors of RecQ-Like Dna Helicase 1 (RECQ1) (AID 2353).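 Further: plate controls were DMSO vehicle for no effect and enzyme-free control for full effect.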 In outline:
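50 nM RECQ1T1 preincubated 15 min with compound in Tris pH 8.0 buffer with MgCl2, DTT, Tween-20 and 2.5 ug/ml poly(dI-dC); started with 200 nM TAMRA/BHQ-2 forked duplex and 2 mM ATP. Unwinding read as fluorescence (525/598 nm), two reads 2 h apart.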

The nature of assay [4]: Quantitative high throughput screen for delayed death inhibitors of the malarial parasite plastid, 96 hour incubation (AID 488745). Further: potency means the concentration at half of the fitted maximal effect; nearly all actives have a fitted effect of over 70% in size. In outline: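 Infected erythrocytes were added to compound in Albumax-supplemented RPMI 1640 at 0.1% parasitemia and 2% hematocrit (final), incubated 96 h at 37 C under 5% CO2, then luciferase reagent was added and luminescence measured.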
A short description of assay [5]: Quantitative high throughput screen for delayed death inhibitors of the malarial parasite plastid, 48 hour incubation (AID 488752). Further: potency means the concentration at half of the fitted maximal effect; nearly all actives have a fitted effect of over 65% in size. The essentials:
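Readout is firefly luciferase luminescence from a reporter integrated into the parasite genome, with lower signal taken as inhibited growth. Infected red cells (0.1% parasitemia, 2% hematocrit final) are cultured with compound for one 48 h cycle at 37 C.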

The target of assay [6] is M-phase phosphoprotein 8 (Homo sapiens) (UniProt Q99549). The experiment in a line: qHTS Validation Assay for Inhibitors for MPP8 Chromodomain Interactions with Methylated Histone Tails (AID 488949). Further: top concentration of the series differs between compounds; on the % scale 0 is the no-effect control and ±100 the full control effect; nearly all actives have a fitted effect of over 55% in size. In outline: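 MPP8 (50 nM) was pre-bound to 50 nM biotinylated H3(1-18)K9me3 peptide in PBS pH 7.4 with 0.01% Tween-20. Compounds were then added for 30 min at room temperature, and complex disruption was read by AlphaScreen with streptavidin donor and nickel-chelate acceptor beads.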

The target of assay [7] is Transient receptor potential cation channel subfamily V member 1 (Homo sapiens) (UniProt Q8NER1). The experiment in a line: HTS Assay for Compounds that Act as Enhancers of the Vanilloid Receptor 1 (AID 488979). Further: 0% is about no effect. In outline: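 TRPV1 cells loaded with Fluo-8 calcium dye; compound added and Ca2+ signal (ex 480/em 520 nm) followed 3 min, then capsaicin at EC20 added and read 2 more min to detect enhancement.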

The target in assay [8] is Thyrotropin receptor (Homo sapiens) (UniProt P16473). The experiment in a line: qHTS Assay for Antagonists of the Thyroid Stimulating Hormone Receptor (AID 488980). Further: 0% is about no effect. The essentials:
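TSHR-transfected HEK293 cells (2000/well) in HEPES-buffered HBSS with 70 uM RO 20-1724 were stimulated with 4 nM TSH (EC80, final) in the presence of compound. cAMP was measured by HTRF competition after lysis and 30 min at RT.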

Assay [9] deals with Thyrotropin-releasing hormone receptor (Homo sapiens) (UniProt P34981). The experiment in a line: qHTS for Small Molecule Agonists and Allosteric Enhancers of Human TRH Receptor: Validation Screen for Agonists (AID 493127;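 active means calcium activation more than 3 SD above the typical response in the agonist read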;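 further: intracellular calcium rise by fluo-8 fluorescence before TRH EC20 addition; 0% is about no effect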). As to conditions: TRH receptor agonist cell assay; at 2 µM; stronger effect = higher value. The essentials: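 Cells 2000/well, 10% FCS, 18 h 33.5C/5% CO2 → fluo-8 Ca dye, RT 30 min–1.5 h → FDSS baseline 10 × 1 s → compound added → 230 cycles (1 s/cycle) agonist mode. TRH controls.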

Assay [10] has as its target Galactokinase (Homo sapiens) (UniProt P51570). The experiment in a line: qHTS Validation Assay for Inhibitors of Human Galactokinase (GALK) (AID 493189). Further: 0% is about no effect. The essentials:
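GALK (5 nM) with 35 uM ATP and 100 uM galactose in HEPES pH 8.0 with MgCl2, NaCl, DTT and BSA. Reaction ran 1 h at room temperature. Residual ATP read by Kinase-Glo Plus luminescence.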

The nature of assay [11]: Validation screen for small molecules that induce DNA re-replication in SW480 colon adenocarcinoma cells (AID 504364). Further: 0% is about no effect. In outline: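 250 cells/well; compound pinned in; 48 hr, 37 C, 5% CO2; Hoechst added, 40 min; nuclear fluorescence imaged, 405 ex / 500-530 em; re-replication scored as increase in high-intensity nuclei.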
For assay [12], the target named is DNA dC->dU-editing enzyme APOBEC-3G (Homo sapiens) (UniProt Q9HC16). Description: qHTS for inhibitors of Vif-A3G interactions: Validation (AID 588379). Further: 0% is about no effect. The essentials: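 HeLa cells stably expressing Vif and A3G-eYFP, 700 cells/well, incubated overnight at 37 deg C, then exposed to compound overnight at 37 deg C. Inhibition of Vif-mediated degradation read as increased yellow fluorescence (Ex 488/Em 500-530) by laser-scanning cytometry.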

Assay [13] concerns the target Voltage-gated inwardly rectifying potassium channel KCNH2 (Homo sapiens) (UniProt Q12809). The experiment in a line: qHTS Assay for Small Molecule Inhibitors of the Human hERG Channel Activity (AID 588834).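 Further: top concentration of the series differs between compounds; on the % scale 0 is the no-effect control and ±100 the full control effect; lower thallium flux fluorescence means stronger hERG block; nearly all actives have a fitted effect of over 50% in size.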 In outline:
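U2OS cells BacMam-transduced with hERG, 2000 cells/well, compound ~10 min at 37 °C before stimulation buffer. FluxOR thallium flux fluorescence read kinetically on FDSS; decrease indicates block; AC50 from Hill fits.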

Assay [14] is described as follows: qHTS profiling for inhibitors of Plasmodium falciparum (3D7) proliferation (AID 743322).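 Further: infected erythrocytes exposed to compound for 72 h before lysis; 100% = DMSO vehicle wells and 0% = 0.29 µM artemisinin.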 As to conditions: P. falciparum 3D7 proliferation; at 28.7 µM (top of the series). In outline:
(§1)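 Erythrocytes infected with P. falciparum (0.3% parasitemia, 2.5% hematocrit) incubated with compounds 72 h at 37 C, 5% CO2. Lysis with saponin/Triton buffer containing SYBR Green I, overnight at room temperature in the dark; DNA fluorescence (485/535 nm) normalised to 0.29 uM artemisinin and DMSO.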

Assay [15] is described as follows: qHTS profiling for inhibitors of Plasmodium falciparum (DD2) proliferation (AID 743323; call rule not given here). The settings on record: lower = more inhibition; at 28.7 µM (top of the series). In outline: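 1536-well qHTS; infected RBCs 0.3% parasitemia/2.5% Hct final; cpd 72 h 37 C 5% CO2; lysis buffer + SYBR Green I, o/n RT dark; FI 485/535; norm. to 0.29 uM artemisinin and DMSO, plate-stack corrected.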

Assay [16] can be described thus: qHTS profiling for inhibitors of Plasmodium falciparum (HB3) proliferation (AID 743324).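 Further: 100% = DMSO vehicle wells and 0% = artemisinin-treated control wells.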 As to conditions: Plasmodium falciparum HB3 blood-stage proliferation; at 28.7 µM (top of the series). In outline:
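P. falciparum HB3 grown in erythrocytes (0.3% parasitemia, 2.5% hematocrit final) with compound for 72 h at 37 C, 5% CO2. Parasite DNA detected by SYBR Green after saponin/triton lysis overnight; normalized to 0.29 uM artemisinin and DMSO.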

Assay [17] can be described thus: qHTS profiling of the MIPE4 collection as inhibitors of Plasmodium falciparum (3D7) proliferation (AID 743344; call rule not given here;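 further: scaled between DMSO vehicle wells and 0.29 µM artemisinin as full inhibition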). The settings on record: P. falciparum 3D7 in erythrocytes, SYBR Green DNA fluorescence, 72 h; at 28.5 µM (top of the series). In outline:
as §1

Assay [18] can be described thus: qHTS profiling of the MIPE4 collection as inhibitors of Plasmodium falciparum (DD2) proliferation (AID 743345; call rule not given here). The settings on record: P. falciparum Dd2 in erythrocytes, SYBR Green DNA, 72 h; at 28.5 µM (top of the series). The essentials: as §1
Assay [19] in a line: qHTS profiling of the MIPE4 collection as inhibitors of Plasmodium falciparum (DD2) proliferation (Rep 2) (AID 743346; call rule not given here). The settings on record: P. falciparum Dd2 in erythrocytes, SYBR Green DNA, 72 h; at 28.5 µM (top of the series). In outline: as §1
The nature of assay [20]: qHTS profiling of the MIPE4 collection as inhibitors of Plasmodium falciparum (HB3) proliferation (AID 743347; call rule not given here;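 further: plate controls were DMSO vehicle wells for no effect and artemisinin wells for full effect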). As to conditions: P. falciparum HB3 in erythrocytes, SYBR Green DNA, 72 h; at 28.5 µM (top of the series). The essentials:
as §1

The subject of assay [21] is Zika virus NS2B-NS3 protease. Description: Primary screen GU AMC qHTS for Zika virus inhibitors (AID 1347154).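 Further: 0% = no-inhibitor control and -100% = no-enzyme control; nearly all actives have a fitted effect of over 70% in size.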 The essentials:
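Unlinked Zika NS2B hydrophilic domain–NS3 protease complex at 25 nM in 10 mM Tris-HCl pH 8.0, 0.01% Tween 20, with an AMC peptide substrate. Fluorescence change (340/450 nm) over 15 min at room temperature, normalized to controls, fitted to 4-parameter Hill.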

Assay [22] is described as follows: Primary qHTS for small molecule stabilizers of the endoplasmic reticulum resident proteome: Secreted ER Calcium Modulated Protein (SERCaMP) assay (AID 1508630). Further: on the % scale 0 is the no-effect control and ±100 the full control effect. The essentials:
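GLuc-SERCaMP-expressing SH-SY5Y cells, pretreated 16 h with compound, are challenged with thapsigargin to empty ER calcium stores; after 4 h, coelenterazine is added directly to the medium and luminescence is imaged.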

Each structure is given as a SMILES string. Results filed as inconclusive are left out. Active and inactive are the calls of the source. Unless noted, the call rests on the fitted dose curve; in most records, active means well fitted curve in the direction sought with a large enough effect; inconclusive means small, poorly fitted or top-dose-only effect, or another doubt; inactive means no such curve, though single readings can be large; an effect the other way counts as inactive or inconclusive.

Galactokinase (Homo sapiens), sequence (P51570 whole entry, looked up): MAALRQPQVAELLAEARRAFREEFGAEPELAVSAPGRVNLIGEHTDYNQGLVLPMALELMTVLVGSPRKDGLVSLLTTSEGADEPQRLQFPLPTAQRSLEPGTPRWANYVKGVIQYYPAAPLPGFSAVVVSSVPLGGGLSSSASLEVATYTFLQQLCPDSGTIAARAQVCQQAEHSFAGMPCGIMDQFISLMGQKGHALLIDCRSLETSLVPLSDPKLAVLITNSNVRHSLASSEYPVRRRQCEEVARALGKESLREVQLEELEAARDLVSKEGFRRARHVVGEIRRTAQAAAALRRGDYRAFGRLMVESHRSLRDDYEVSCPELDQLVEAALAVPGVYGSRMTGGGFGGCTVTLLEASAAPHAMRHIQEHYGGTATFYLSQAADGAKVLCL
Thyrotropin-releasing hormone receptor (Homo sapiens), sequence (P34981 whole entry, looked up): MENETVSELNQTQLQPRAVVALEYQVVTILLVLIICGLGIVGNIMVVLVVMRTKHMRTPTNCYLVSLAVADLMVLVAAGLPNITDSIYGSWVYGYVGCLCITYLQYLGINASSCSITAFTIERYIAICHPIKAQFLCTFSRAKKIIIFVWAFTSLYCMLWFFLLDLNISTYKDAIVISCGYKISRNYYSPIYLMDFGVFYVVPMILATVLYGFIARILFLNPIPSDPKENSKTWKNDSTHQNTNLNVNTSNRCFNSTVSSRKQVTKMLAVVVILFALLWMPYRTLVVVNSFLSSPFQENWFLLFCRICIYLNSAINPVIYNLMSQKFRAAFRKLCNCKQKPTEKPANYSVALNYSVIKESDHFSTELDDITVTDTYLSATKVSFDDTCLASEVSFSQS
DNA dC->dU-editing enzyme APOBEC-3G (Homo sapiens), sequence (Q9HC16 whole entry, looked up): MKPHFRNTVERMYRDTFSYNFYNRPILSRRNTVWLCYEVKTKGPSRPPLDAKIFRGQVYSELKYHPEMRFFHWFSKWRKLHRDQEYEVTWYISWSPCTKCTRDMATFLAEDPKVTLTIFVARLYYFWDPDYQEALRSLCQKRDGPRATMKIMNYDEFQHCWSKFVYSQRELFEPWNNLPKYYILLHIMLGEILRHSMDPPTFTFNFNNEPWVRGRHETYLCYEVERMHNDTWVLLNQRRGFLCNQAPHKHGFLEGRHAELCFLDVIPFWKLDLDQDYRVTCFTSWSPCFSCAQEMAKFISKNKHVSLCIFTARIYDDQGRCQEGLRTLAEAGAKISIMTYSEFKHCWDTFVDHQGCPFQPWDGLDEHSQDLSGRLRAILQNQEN
Voltage-gated inwardly rectifying potassium channel KCNH2 (Homo sapiens), sequence (Q12809 whole entry, looked up): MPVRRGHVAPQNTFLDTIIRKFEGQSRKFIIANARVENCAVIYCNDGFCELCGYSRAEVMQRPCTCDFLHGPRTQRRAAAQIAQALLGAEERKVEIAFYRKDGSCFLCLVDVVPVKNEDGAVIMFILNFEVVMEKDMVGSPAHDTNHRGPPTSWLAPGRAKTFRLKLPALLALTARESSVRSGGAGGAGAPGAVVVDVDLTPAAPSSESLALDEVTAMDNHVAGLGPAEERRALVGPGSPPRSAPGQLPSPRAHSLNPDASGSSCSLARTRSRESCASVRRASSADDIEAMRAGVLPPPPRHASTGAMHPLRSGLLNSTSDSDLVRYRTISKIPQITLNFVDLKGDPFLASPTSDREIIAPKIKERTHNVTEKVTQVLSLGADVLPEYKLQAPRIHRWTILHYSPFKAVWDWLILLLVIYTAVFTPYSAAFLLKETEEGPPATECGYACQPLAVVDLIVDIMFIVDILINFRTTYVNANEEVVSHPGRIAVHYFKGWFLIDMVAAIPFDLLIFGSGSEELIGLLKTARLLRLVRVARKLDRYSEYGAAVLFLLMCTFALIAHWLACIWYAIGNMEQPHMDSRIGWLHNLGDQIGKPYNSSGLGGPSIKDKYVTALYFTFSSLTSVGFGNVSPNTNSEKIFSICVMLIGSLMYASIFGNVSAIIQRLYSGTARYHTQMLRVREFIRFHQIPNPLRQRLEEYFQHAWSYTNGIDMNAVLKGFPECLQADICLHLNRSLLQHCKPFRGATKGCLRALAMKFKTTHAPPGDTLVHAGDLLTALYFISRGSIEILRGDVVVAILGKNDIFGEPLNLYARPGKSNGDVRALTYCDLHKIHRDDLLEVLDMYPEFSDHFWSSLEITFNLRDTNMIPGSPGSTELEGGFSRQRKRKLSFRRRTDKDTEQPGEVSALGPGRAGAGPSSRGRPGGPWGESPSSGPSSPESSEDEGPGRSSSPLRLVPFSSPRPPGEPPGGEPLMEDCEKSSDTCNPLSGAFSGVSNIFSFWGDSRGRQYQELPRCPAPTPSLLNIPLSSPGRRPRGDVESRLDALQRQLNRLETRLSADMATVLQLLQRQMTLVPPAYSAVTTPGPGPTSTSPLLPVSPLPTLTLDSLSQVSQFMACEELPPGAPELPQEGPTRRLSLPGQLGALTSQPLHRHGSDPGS
ATP-dependent DNA helicase Q1 (Homo sapiens), sequence (P46063 whole entry, looked up): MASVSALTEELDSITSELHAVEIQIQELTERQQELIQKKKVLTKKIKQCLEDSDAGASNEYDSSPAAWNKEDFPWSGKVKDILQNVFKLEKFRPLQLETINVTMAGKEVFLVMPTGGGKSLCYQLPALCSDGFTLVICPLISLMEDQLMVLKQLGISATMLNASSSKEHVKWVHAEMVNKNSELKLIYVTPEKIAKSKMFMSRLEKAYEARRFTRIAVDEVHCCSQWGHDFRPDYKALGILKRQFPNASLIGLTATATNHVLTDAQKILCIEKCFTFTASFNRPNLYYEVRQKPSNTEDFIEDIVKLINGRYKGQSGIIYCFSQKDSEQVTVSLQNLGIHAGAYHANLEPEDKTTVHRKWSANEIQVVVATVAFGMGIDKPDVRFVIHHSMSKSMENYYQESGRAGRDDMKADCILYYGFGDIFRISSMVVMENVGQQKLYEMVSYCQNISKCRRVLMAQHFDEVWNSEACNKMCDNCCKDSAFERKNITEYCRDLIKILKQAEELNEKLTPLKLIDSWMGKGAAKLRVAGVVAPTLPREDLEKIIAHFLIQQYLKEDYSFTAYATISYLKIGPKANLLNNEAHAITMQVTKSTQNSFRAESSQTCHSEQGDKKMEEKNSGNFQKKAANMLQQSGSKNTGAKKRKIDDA
Transient receptor potential cation channel subfamily V member 1 (Homo sapiens), sequence (Q8NER1 whole entry, looked up): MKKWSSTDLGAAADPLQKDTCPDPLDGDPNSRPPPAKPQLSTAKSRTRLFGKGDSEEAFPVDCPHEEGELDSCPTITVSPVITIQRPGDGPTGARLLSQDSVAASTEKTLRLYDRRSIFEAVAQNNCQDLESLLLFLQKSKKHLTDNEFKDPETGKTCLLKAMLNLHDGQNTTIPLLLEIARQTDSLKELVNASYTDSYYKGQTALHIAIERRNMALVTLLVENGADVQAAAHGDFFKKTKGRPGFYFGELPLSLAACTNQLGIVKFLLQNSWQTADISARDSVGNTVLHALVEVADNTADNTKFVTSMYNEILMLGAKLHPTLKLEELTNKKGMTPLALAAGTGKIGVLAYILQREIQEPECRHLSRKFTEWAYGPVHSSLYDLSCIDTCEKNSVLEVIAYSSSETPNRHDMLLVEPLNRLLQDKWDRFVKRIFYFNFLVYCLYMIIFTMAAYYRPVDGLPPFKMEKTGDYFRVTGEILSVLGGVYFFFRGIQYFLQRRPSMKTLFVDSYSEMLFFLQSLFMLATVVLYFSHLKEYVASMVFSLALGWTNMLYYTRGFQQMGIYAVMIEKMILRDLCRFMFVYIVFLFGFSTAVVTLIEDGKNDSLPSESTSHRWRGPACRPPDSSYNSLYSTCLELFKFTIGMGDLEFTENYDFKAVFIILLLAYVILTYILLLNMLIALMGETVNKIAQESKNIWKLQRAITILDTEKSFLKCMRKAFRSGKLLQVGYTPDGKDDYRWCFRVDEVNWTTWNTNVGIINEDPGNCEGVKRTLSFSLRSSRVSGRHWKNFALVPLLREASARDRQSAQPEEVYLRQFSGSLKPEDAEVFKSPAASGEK
Ferritin light chain (Equus caballus), sequence (P02791 2-175 limits assumed): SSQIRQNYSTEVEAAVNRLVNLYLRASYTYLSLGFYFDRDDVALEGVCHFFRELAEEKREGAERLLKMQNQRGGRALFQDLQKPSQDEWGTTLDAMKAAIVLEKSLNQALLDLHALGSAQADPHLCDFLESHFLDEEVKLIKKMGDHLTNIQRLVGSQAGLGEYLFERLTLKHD
Thyrotropin receptor (Homo sapiens), sequence (P16473 whole entry, looked up): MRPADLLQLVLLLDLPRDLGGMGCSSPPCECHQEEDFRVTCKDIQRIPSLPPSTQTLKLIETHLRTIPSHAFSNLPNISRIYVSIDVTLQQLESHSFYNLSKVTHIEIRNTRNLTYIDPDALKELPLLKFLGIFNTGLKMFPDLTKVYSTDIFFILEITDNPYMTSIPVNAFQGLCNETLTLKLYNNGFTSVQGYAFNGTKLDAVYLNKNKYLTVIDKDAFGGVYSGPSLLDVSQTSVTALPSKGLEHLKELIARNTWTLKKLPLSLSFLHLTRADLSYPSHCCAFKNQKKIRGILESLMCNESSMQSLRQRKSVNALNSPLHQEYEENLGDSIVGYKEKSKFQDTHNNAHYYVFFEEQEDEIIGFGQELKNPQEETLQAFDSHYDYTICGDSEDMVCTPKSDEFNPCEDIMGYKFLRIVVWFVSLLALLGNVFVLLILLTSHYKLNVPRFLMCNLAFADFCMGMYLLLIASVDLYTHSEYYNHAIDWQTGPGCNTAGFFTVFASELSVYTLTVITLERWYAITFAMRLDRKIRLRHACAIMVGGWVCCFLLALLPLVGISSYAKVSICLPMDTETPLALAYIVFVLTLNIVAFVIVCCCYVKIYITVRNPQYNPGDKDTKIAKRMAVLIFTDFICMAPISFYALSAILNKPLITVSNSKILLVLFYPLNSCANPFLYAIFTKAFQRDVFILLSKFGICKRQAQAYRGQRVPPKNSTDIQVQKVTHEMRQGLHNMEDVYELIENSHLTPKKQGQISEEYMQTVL

Take `COc1cc2c(cc1C(F)(F)F)N(C(=O)Nc1cc(F)cc(-c3cccnc3)c1)CC2`: the Potency in assay [1] was 1260 nM (active); in assay [4] it was 1850 nM (active); in assay [5], 2940 nM (active). Also, the call in [2], in [7], in assay [8], in assay [10] and in [11] was inactive. Besides, the Potency result in assay [3], in assay [6], in [12], in [13], in assay [21] and in assay [22] was “inactive” each time. In assay [9], the activation was 5.25% (inactive). In addition, in [14], the remaining parasite growth % (stronger effect = lower value) was -1.39%. This molecule also displayed an activity, percent of control in [15] of 5.68%. In addition, the remaining proliferation (% of control), lower = more inhibition in assay [16] is -0.36%. In assay [17], the parasite growth, % of DMSO control stood at 6.27%. Besides, in [18], the parasite growth remaining, % of DMSO control (lower = more inhibition) stood at 15.3%. In [19], this molecule gave a parasite growth, % of control (lower = inhibition) of 34.1%. For the same molecule, the growth, % of control in [20] is 3.34%.

These data come from PubChem BioAssay (NCATS).
